Assay in all cases: universal protein binding microarray (PBM); transcription factors of Arabidopsis thaliana; high values mean tight binding
Assay [1] deals with T1, GST-ANAC092(1-176) (Arabidopsis thaliana, UniProt Q9FKA0 1-176).
T1 sequence: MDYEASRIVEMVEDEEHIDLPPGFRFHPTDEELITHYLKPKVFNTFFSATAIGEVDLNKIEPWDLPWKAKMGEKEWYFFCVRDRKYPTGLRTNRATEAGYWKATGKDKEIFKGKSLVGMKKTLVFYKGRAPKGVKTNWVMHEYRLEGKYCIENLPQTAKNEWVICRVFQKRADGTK
Conditions: protein: recombinant; tags: GST; chain copies: 2; dsDNA, one strand shown. The method, boiled down: (§1)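 Protein amounts were determined by A280 or anti-GST western blot after glutathione–Sepharose 4B purification of GST-tagged proteins induced in cells, with zinc acetate included for zinc-finger proteins. Duplicate runs at 200 to 500 nM final were done on custom all-10-mer Agilent 4 × 180K arrays made double-stranded by primer extension. The normalised enrichment score (E-score) over gapped and ungapped 8-mers is the measure of binding.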

In assay [2] the target is T2, GST-ANAC019 NAC domain (Arabidopsis thaliana, UniProt Q9C932 14-162).
T2 sequence: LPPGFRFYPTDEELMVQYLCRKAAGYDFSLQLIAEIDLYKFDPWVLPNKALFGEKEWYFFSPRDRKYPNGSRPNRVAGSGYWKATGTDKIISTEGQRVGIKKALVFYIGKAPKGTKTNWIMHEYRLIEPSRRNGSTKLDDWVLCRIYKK
Conditions: protein: recombinant; tags: GST; chain copies: 2; dsDNA, one strand shown. In outline:
as §1

For assay [3], the target named is T3, GST-ANAC055(1-171) (Arabidopsis thaliana, UniProt Q9LDY8 1-171).
T3 sequence: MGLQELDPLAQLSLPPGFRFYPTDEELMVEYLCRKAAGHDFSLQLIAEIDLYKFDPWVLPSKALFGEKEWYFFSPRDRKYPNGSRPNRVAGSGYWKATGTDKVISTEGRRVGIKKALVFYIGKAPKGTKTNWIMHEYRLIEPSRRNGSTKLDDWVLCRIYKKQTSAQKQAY
To be noted: protein: recombinant; tags: GST; chain copies: 2; dsDNA, one strand shown. In outline: as §1

In assay [4] the target is T4, GST-ATAF1 NAC domain (Arabidopsis thaliana, UniProt Q39013 7-158).
T4 sequence: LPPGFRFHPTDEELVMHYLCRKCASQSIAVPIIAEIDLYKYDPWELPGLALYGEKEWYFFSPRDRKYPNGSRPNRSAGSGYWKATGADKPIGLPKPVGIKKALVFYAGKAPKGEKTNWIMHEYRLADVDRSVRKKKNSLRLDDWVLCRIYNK
Conditions: protein: recombinant; tags: GST; chain copies: 2; dsDNA, one strand shown. In outline:
as §1

Assay [5] addresses T5, GST-ANAC092(1-285) full length (Arabidopsis thaliana, UniProt Q9FKA0 1-285).
T5 sequence: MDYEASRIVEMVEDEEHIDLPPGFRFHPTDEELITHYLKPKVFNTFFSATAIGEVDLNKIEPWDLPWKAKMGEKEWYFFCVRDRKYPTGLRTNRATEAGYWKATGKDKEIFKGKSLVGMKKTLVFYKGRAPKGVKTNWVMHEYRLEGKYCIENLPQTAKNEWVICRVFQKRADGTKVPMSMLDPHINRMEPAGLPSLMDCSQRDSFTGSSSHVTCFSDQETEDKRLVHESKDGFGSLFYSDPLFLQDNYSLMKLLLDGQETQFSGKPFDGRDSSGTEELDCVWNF
Conditions: protein: recombinant; tags: GST; chain copies: 2; dsDNA, one strand shown. The method, boiled down: as §1

Assay [6] has as its target T6, GST-NAP(1-166) (Arabidopsis thaliana, UniProt O49255 1-166).
T6 sequence: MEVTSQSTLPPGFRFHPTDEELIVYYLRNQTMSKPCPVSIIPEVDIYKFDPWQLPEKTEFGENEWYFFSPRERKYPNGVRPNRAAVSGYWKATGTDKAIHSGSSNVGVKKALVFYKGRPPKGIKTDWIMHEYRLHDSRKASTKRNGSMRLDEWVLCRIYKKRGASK
To be noted: protein: recombinant; tags: GST; chain copies: 2; dsDNA, one strand shown. The method, boiled down: as §1

Assay [7] concerns the target T7, GST-NST2(1-184) (Arabidopsis thaliana, UniProt Q9M274 1-184).
T7 sequence: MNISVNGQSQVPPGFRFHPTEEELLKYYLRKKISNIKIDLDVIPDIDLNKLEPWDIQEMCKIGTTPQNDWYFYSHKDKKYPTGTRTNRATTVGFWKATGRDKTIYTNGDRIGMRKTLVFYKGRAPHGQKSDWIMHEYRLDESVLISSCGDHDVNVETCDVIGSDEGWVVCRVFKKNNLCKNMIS
Conditions: protein: recombinant; tags: GST; chain copies: 2; dsDNA, one strand shown. The method, boiled down:
as §1

Assay [8] addresses T8, GST-SND1(1-203) (Arabidopsis thaliana, UniProt Q9LPI7 1-203).
T8 sequence: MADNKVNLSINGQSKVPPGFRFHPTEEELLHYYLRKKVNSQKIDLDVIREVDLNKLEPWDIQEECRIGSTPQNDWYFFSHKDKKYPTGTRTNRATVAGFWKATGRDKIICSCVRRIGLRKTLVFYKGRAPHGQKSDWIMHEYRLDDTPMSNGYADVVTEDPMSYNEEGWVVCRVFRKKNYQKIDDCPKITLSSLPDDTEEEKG
Conditions: protein: recombinant; tags: GST; chain copies: 2; dsDNA, one strand shown. In outline:
as §1

The target of assay [9] is T9, GST-VND3 NAC domain (Arabidopsis thaliana, UniProt Q9FH59 12-162).
T9 sequence: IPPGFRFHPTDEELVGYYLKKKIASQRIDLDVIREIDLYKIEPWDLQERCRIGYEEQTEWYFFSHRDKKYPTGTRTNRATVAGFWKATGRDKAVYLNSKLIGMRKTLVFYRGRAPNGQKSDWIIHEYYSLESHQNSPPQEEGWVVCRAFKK
To be noted: protein: recombinant; tags: GST; chain copies: 2; dsDNA, one strand shown. In outline: as §1

Assay [10] concerns the target T10, GST-VND7 NAC domain (Arabidopsis thaliana, UniProt Q9C8W9 9-158).
T10 sequence: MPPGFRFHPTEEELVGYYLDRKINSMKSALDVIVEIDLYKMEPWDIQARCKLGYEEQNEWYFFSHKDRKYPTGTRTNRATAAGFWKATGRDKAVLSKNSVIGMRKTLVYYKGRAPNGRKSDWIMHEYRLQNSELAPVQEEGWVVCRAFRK
Conditions: protein: recombinant; tags: GST; chain copies: 2; dsDNA, one strand shown. The method, boiled down: as §1

Assay [11] has as its target GST-WRKY1(266-371) (Arabidopsis thaliana, UniProt Q9SI37 266-371). Conditions: protein: recombinant; tags: GST; dsDNA, one strand shown. The method, boiled down: as §1
The target in assay [12] is GST-NTL6(1-168) (Arabidopsis thaliana, UniProt Q9SCK6 1-168). To be noted: protein: recombinant; tags: GST; chain copies: 2; dsDNA, one strand shown. In outline:
as §1

Assay [13] has as its target T11, GST-NTL8 NAC domain (Arabidopsis thaliana, UniProt Q9XIN7 14-156).
T11 sequence: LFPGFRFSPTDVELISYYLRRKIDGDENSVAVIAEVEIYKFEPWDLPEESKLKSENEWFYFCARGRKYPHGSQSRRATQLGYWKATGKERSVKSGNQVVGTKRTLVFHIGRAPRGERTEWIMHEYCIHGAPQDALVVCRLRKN
To be noted: protein: recombinant; tags: GST; chain copies: 2; dsDNA, one strand shown. The method, boiled down: as §1

Sequence of GST-NTL6(1-168) (Q9SCK6 1-168): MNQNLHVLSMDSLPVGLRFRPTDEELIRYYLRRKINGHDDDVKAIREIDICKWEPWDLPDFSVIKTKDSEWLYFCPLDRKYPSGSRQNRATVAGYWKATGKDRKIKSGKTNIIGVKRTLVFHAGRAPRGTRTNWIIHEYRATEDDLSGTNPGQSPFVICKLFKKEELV
Sequence of GST-WRKY1(266-371) (Q9SI37 266-371): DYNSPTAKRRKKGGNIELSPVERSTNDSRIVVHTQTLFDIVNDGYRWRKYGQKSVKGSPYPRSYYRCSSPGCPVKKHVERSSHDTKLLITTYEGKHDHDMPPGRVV

ACACGTCA: the binding signal in assay [1] turned out to be 0.484 E-score; in assay [2], 0.436 E-score; in assay [3], 0.402 E-score; in [4] it was 0.382 E-score; in assay [5], 0.487 E-score; in assay [6], 0.431 E-score. Besides, the binding signal in assay [7] came out at 0.316 E-score; in assay [8], 0.352 E-score; in assay [9], 0.395 E-score; in [10], 0.447 E-score; in assay [11], 0.251 E-score.

Regarding GCACGTCA, the binding signal in assay [1] is 0.449 E-score; in [2], 0.421 E-score; in assay [3], 0.341 E-score; in [4], 0.317 E-score; in assay [5], 0.465 E-score; in assay [6], 0.341 E-score. Moreover, the binding signal came out at 0.229 E-score in [7]; 0.29 E-score in assay [8]; 0.368 E-score in [9]; 0.38 E-score in assay [10]; 0.195 E-score in assay [11].

Turning to TCACGTCA, the binding signal amounted to 0.429 E-score in assay [1]; 0.38 E-score in [2]; 0.354 E-score in [3]; 0.321 E-score in assay [4]; 0.429 E-score in [5]; 0.329 E-score in assay [6]. For the same sequence, the binding signal in [7] stood at 0.188 E-score; in [8], 0.343 E-score; in assay [9], 0.322 E-score; in assay [10], 0.367 E-score; in assay [11], 0.292 E-score.

In the case of GCAAGTCA, the binding signal came out at 0.187 E-score in [1]; 0.0738 E-score in [12]; 0.0771 E-score in assay [4]; 0.301 E-score in assay [5]; 0.0804 E-score in [7]; 0.175 E-score in [8]. In addition, the values for the binding signal in assay [9], in assay [10] and in assay [11] were 0.115 E-score, 0.12 E-score and 0.423 E-score, respectively.

For CTACGTCA, the binding signal in assay [1] was found to be 0.0986 E-score; in assay [2] it was 0.133 E-score; in [3] it was 0.129 E-score; in [4] it was 0.166 E-score; in assay [5], 0.318 E-score; in [6], 0.148 E-score. Moreover, the binding signal is 0.31 E-score in assay [7]; 0.452 E-score in assay [8]; 0.144 E-score in assay [9]; 0.176 E-score in [10]; 0.137 E-score in assay [11].

For the sequence GAAAGGAA, the binding signal in assay [1] was found to be 0.21 E-score; in assay [12], 0.32 E-score; in assay [2] it was 0.134 E-score; in [3], 0.168 E-score; in assay [4], 0.188 E-score; in assay [5] it was 0.2 E-score. For the same sequence, the binding signal came to 0.228 E-score in [7]; 0.422 E-score in assay [13]; 0.234 E-score in assay [8]; 0.209 E-score in [9]; 0.231 E-score in [10]; 0.0968 E-score in assay [11].

Turning to TAGCGTGA, the binding signal amounted to 0.441 E-score in assay [1]; 0.0555 E-score in [12]; 0.209 E-score in [2]; 0.114 E-score in assay [3]; 0.17 E-score in assay [4]; 0.454 E-score in [5]. The binding signal in [7] was 0.228 E-score; in assay [8] it was 0.42 E-score; in assay [9] it was 0.242 E-score; in assay [10], 0.191 E-score; in [11], 0.0738 E-score.

With ATAACGTA, the binding signal is 0.418 E-score in assay [1]; 0.119 E-score in [12]; 0.19 E-score in [3]; 0.289 E-score in [4]; 0.423 E-score in [5]; 0.187 E-score in assay [6]. Besides, the binding signal in assay [7] was found to be 0.37 E-score; in assay [8], 0.465 E-score; in assay [9], 0.334 E-score; in assay [10], 0.156 E-score; in assay [11], 0.0761 E-score.

The values are drawn from publication PMC4081100, “A DNA-binding-site landscape and regulatory network analysis for NAC transcription factors in Arabidopsis thaliana”.
